This excerpt belongs to a sample that is enriched for hits.
CBX7 AlphaScr = blocks human CBX7 binding to H3K27me3 peptide. O95931. AlphaScreen His6-CBX7 / biotin-H3K27me3 peptide binding; active compounds read low. normalised signal (fraction of DMSO) (no concentration beside the values). 66,000 compounds, 1.1% hits. AID 1224903; in the data active = normalised signal below about 0.5
Target sequence (O95931 whole entry, looked up): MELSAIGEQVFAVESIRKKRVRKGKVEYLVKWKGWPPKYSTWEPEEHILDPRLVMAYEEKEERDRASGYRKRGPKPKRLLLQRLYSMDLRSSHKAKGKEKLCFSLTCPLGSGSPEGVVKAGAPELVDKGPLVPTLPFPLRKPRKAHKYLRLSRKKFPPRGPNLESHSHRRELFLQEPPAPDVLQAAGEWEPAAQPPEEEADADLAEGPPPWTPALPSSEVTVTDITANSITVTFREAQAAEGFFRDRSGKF
Numbers stand for hits.

Screening O=C(Nc1c2c(nc3c1CCC3)CCCC2)c1ccccn1 returned CBX7 AlphaScr 0.14.
COc1ccc(N2Cc3cccc(C(=O)NC4CCCCCC4)c3C2=O)cc1 was read as CBX7 AlphaScr inactive.
Screening O=C(Nc1ccc2[nH]c(=O)[nH]c2c1)c1ncn[nH]1 returned CBX7 AlphaScr 0.39.
For CCOc1ccc(-c2cnc3ccccc3n2)cc1 the results were CBX7 AlphaScr inactive.
Screening CCOc1ccc(NC(=O)C(CC(C)C)NS(=O)(=O)c2ccc3nc(C)sc3c2)cc1 (stereo not given) returned CBX7 AlphaScr inactive.
Screening O=C(Nc1nc(-c2ccccn2)cs1)c1ccc(S(=O)(=O)N2CCCCC2)cc1 returned CBX7 AlphaScr 0.
For Cc1ccc(OCCn2c(SCCC(=O)O)nc3ccccc32)cc1 the results were CBX7 AlphaScr inactive.
O=C(Nc1ccccc1C(=O)Nc1ccccc1)c1cccc(S(=O)(=O)N2CCOCC2)c1 was read as CBX7 AlphaScr inactive.
`CCOc1ccc(N2C(=O)CC(NCc3ccc(Cl)cc3Cl)C2=O)cc1` (stereo not given) gave CBX7 AlphaScr inactive.
For COc1ccc(-c2nc(-c3ccccc3)c(-c3ccc(Oc4ccccc4)cc3)[nH]2)cc1 the results were CBX7 AlphaScr 0.472.
For CCN(CC)S(=O)(=O)c1ccc(C(=O)Nc2nnc(C3CC3)o2)cc1 the results were CBX7 AlphaScr 0.00295.
CCCCN(C)CCNC(=O)C1c2ccccc2C(=O)N2CCc3ccccc3C12 (stereo not given) was read as CBX7 AlphaScr inactive.
Screening Oc1ccc(-c2nc(-c3ccccc3)c(-c3ccc(F)cc3)[nH]2)cc1O returned CBX7 AlphaScr inactive.
O=C(Nc1c(-c2cccs2)nc2ccccn12)c1cccc(Cl)c1 was read as CBX7 AlphaScr inactive.
`O=c1[nH]c2ccc(S(=O)(=O)Nc3ccc(F)cc3)cc2[nH]1` gave CBX7 AlphaScr inactive.
For COc1ccc(-c2nnc(Nc3ccc(Cl)cc3)c3ccccc23)cc1 the results were CBX7 AlphaScr inactive.
For CC1CCN(c2nc3nonc3nc2Nc2ccc3c(c2)OCO3)CC1 the results were CBX7 AlphaScr inactive.
Screening CCc1ccccc1NC(=O)Nc1ccc2c(c1)N(C)C(=O)CS2 returned CBX7 AlphaScr inactive.
Screening CCOc1ccc(N2CCc3c2nc2ccc(Br)cc2c3N)cc1 returned CBX7 AlphaScr 0.21.
COc1ccc(-c2c(-c3ccc(OC)cc3O)n[nH]c2C)cc1 was read as CBX7 AlphaScr inactive.
O=C(O)CC(NCc1ccncc1)c1cccs1 (stereo not given) was read as CBX7 AlphaScr inactive.
For CCOc1ccc(CCNC(=O)CN2C(=O)CSc3ncccc32)cc1OCC the results were CBX7 AlphaScr inactive.
Screening CC1CCN(S(=O)(=O)c2ccc(C(=O)Nc3nnc(C4CC4)o3)cc2)CC1 returned CBX7 AlphaScr inactive.
For Oc1c(Br)cc(CN2CCCCC2)c2cccnc12 the results were CBX7 AlphaScr 0.00571.
CCc1nnc(NC(=O)c2ccc(S(=O)(=O)N(C)Cc3ccccc3)cc2)o1 was read as CBX7 AlphaScr 0.43.
For O=C1CCCc2c1cc(C(=O)Nc1cccc(Cl)c1)c(=O)n2-c1ccccc1 the results were CBX7 AlphaScr inactive.
`Cc1ccc(N(CC(=O)Nc2cccc(Cl)c2)S(=O)(=O)c2c(C)nn(C)c2C)cc1` gave CBX7 AlphaScr inactive.
`COc1ccc(CCNC(=O)c2ccc3nc(N4CCC(C)CC4)sc3c2)cc1OC` gave CBX7 AlphaScr inactive.
COc1cc(-c2nc(-c3cccc(C(F)(F)F)c3)c(-c3ccccc3)[nH]2)cc2c1OCO2 was read as CBX7 AlphaScr inactive.
`CC(C)c1ccc(NC(=O)C2=CCN(S(=O)(=O)c3ccc(Br)cc3)CC2)cc1` gave CBX7 AlphaScr inactive.
Screening CCOc1ccc2nc(N3CCCC(C(=O)N4CCN(c5ncccn5)CC4)C3)sc2c1 (stereo not given) returned CBX7 AlphaScr inactive.
`COc1ccc(NC2c3ncccc3C(=O)N2Cc2ccc(F)cc2)cc1Cl` (stereo not given) gave CBX7 AlphaScr inactive.
O=C(c1ccccc1)N1CCn2c3c(c4cc(C5CCCCC5)ccc42)CCCC31 (stereo not given) was read as CBX7 AlphaScr inactive.
For COc1ccc(CN2C(=O)c3cccnc3C2Nc2ccc(OC)c(Cl)c2)cc1 (stereo not given) the results were CBX7 AlphaScr 0.16.
Screening CCc1ccc(NC(=O)CSc2nccn2-c2cccc(Cl)c2)cc1 returned CBX7 AlphaScr 0.431.
O=C(Cc1c(C(=O)O)[nH]c2ccc(Cl)cc12)Nc1cccnc1 was read as CBX7 AlphaScr inactive.
For O=C(Cn1ncc2ccsc2c1=O)NCCN1CCC(Cc2ccccc2)CC1 the results were CBX7 AlphaScr inactive.
`Cn1c(SCC(=O)NCc2ccccc2)nnc1-c1ccc(C(C)(C)C)cc1` gave CBX7 AlphaScr inactive.
COc1ccccc1NC(=O)CSc1nccn1-c1ccc(Cl)cc1 was read as CBX7 AlphaScr inactive.
`COc1ccc(N2C(=O)CCC(C(=O)Nc3ccc(F)cc3F)C2c2ccc(F)cc2)cc1` (stereo not given) gave CBX7 AlphaScr inactive.
`COc1ccccc1N1CCN(c2ncnc3ccccc23)CC1` gave CBX7 AlphaScr inactive.
`O=C1c2cccnc2C(Nc2ccc(F)c(Cl)c2)N1Cc1ccc(F)cc1` (stereo not given) gave CBX7 AlphaScr inactive.
`CCCCN(C)S(=O)(=O)c1ccc(C(=O)Nc2nnc(C3CC3)o2)cc1` gave CBX7 AlphaScr 0.034.
Screening O=C(Nc1nnc(C2CC2)o1)c1ccc(S(=O)(=O)N2CCCCC2)cc1 returned CBX7 AlphaScr 0.0124.
COCc1nnc(NC(=O)c2ccc(S(=O)(=O)N3CC(C)OC(C)C3)cc2)o1 (stereo not given) was read as CBX7 AlphaScr inactive.
For Cc1ccc(NC(=O)c2cnn(-c3ccc(F)cc3)c2C2CCN(C(=O)OC(C)(C)C)CC2)c(C)c1 the results were CBX7 AlphaScr inactive.
`O=S1(=O)N=C(Nc2cc(Cl)cc(Cl)c2)c2ccccc21` gave CBX7 AlphaScr inactive.
COc1ccccc1OCc1nc(C#N)c(N2CCN(c3ccccc3)CC2)o1 was read as CBX7 AlphaScr inactive.
CCCCN(C)S(=O)(=O)c1ccc(C(=O)Nc2nnc(CC)o2)cc1 was read as CBX7 AlphaScr 0.394.
Screening COc1ccccc1N1CCN(c2nnc(C)c3ccccc23)CC1 returned CBX7 AlphaScr inactive.
Screening CCCCN(C)C(=O)c1cn(-c2ccc(OCC)cc2)c(=O)c2cc(OC)c(OC)cc12 returned CBX7 AlphaScr inactive.
Screening O=C(Nc1nc(-c2ccncc2)cs1)c1ccc(S(=O)(=O)N2CCCCCC2)cc1 returned CBX7 AlphaScr inactive.
CCC(C)NC(=O)c1ccc2c(c1)N(Cc1cccc(Cl)c1)C(=O)c1ccccc1S2 (stereo not given) was read as CBX7 AlphaScr inactive.
For Cc1ccc(Nc2c(-c3ccc(N4CCOCC4)cc3)nc3cc(C)ccn23)cc1 the results were CBX7 AlphaScr inactive.
CCC(C)NC(=O)CN1CCN(Cc2ccc(F)cc2Cl)C1=O (stereo not given) was read as CBX7 AlphaScr inactive.
`CC(NS(=O)(=O)c1ccc(F)cc1)C(c1cccs1)N1CCN(C)CC1` (stereo not given) gave CBX7 AlphaScr inactive.
For Oc1cccc(Nc2nnc(-c3ccc(Cl)cc3)c3ccccc23)c1 the results were CBX7 AlphaScr inactive.
Cc1cc(C)c2nc(Nc3nc(C)c(C)c(=O)[nH]3)nc(C)c2c1 was read as CBX7 AlphaScr inactive.
For Cc1c(-c2ccccc2)nc2sc3c(c2c1N)CCCC3 the results were CBX7 AlphaScr 0.47.
Screening O=C(CCN1Cc2ccccc2C1)Nc1c2c(nc3c1CCC3)CCCC2 returned CBX7 AlphaScr inactive.

Source: PubChem
